High-throughput results from PubChem.
Hits are enriched below; roughly 2.9% of the tested compounds scored in any of these assays.
GDH-TPI counter-1 – counter-screen for M. tuberculosis FBA inhibitors: GDH-TPI coupled enzymes. 1.2% of 360,000 active. inhibition, % at 4.8 µM. GDH-TPI coupled enzyme counterscreen, NADH absorbance; in the data active = inhibition above about 30%
FBA Mtb inh – inhibits M. tuberculosis FBA enzyme | P9WQA3 | purified M. tuberculosis FBA, fluorescence read-out | inhibition, % at 1 µM | 2.3% of 360,000 active
Target sequence (P9WQA3 whole entry, looked up): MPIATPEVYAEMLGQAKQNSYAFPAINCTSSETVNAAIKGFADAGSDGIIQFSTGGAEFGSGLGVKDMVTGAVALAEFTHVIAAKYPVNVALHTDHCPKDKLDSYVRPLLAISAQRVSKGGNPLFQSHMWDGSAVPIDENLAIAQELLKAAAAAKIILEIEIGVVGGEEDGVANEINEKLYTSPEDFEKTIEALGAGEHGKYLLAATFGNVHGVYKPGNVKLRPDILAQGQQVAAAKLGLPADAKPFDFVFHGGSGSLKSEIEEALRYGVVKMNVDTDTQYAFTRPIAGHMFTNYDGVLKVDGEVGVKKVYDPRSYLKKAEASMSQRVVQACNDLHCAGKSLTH
Mtb hypoxia inh – reduces hypoxia-regulated biosensor signal in M. tuberculosis. M. tuberculosis hypoxia-regulated fluorescent reporter, fluorescence. fluorescence inhibition, % (test concentration not listed). 0.1% of 300,000 active. AID 1159583; in the data active = fluorescence inhibition mostly above about 23%, no sharp cut-off; inactive = mostly below about 17%
BioA inh – inhibitors of Mycobacterium tuberculosis BioA enzyme; purified M. tuberculosis BioA enzyme, plate reader; inhibition, % at 9.99 µM; 0.096% of 360,000 active; AID 602481; in the data active = inhibition above about 40%
FadD28 binding – M. tuberculosis FadD28 bisubstrate binding inhibition; FadD28 bisubstrate probe binding, fluorescence polarization; inhibition, % at 12.5 µM; 0.22% of 360,000 active; AID 588549; in the data active = inhibition above about 8.5%, passing the limit was not always enough
Mtb FBA inh conf – confirmation of M. tuberculosis fructose-bisphosphate aldolase inhibitors | shares compounds with FBA Mtb inh | purified M. tuberculosis FBA, fluorescence read-out | inhibition, % at 1 µM | 78% of 5,600 active | AID 651616
GDH-TPI counter-2 – GDH-TPI inhibition counter-screen for FBA inhibitors; shares compounds with FBA Mtb inh; inhibition, % at 1 µM; GDH-TPI coupled enzyme counterscreen, fluorescence; 81% of 5,600 active; in the data active = inhibition above about 10%
Numbers stand for hits; 0 = inactive; - = not tested or not shown; + = active, no number. Rule as the data show it, unless noted: active = inhibition above about 27%; inactive = the rest.

SMILES | GDH-TPI counter-1 | FBA Mtb inh | Mtb hypoxia inh | BioA inh | FadD28 binding | Mtb FBA inh conf | GDH-TPI counter-2
Cc1c(C(=O)O)cccc1-c1ccc(/C=C2/NC(=O)N(c3ccccc3)C2=O)o1 | 0 | 0 | 0 | - | 0 | - | -
COc1ccc(-c2nnc(-c3cccs3)o2)cc1OC | 0 | 55 | 0 | 0 | 0 | 63 | 53
COc1ccc(CCn2c(N)c(C(=O)NCc3ccco3)c3nc4ccccc4nc32)cc1 | 0 | 85 | 0 | - | 0 | + | 198
CC1(C)CC2CC(C)(CN2C(=O)COC(=O)c2cc(Cl)cc(Cl)c2N)C1 (stereo not drawn) | 0 | 0 | 0 | 0 | 0 | - | -
COC(=O)C1=C(C)N(Cc2ccccc2)C(=NCc2ccc3c(c2)OCO3)NC1c1ccccc1 (stereo not drawn) | - | - | 0 | - | - | - | -
Cc1noc(C)c1S(=O)(=O)N(C)C[C@H]1OCCCC[C@H](C)Oc2ccc(NS(C)(=O)=O)cc2C(=O)N([C@@H](C)CO)C[C@@H]1C | - | - | - | 0 | - | - | -
CC(C)NC(=O)N(C)C[C@H]1Oc2cc(C3=CCCC3)ccc2S(=O)(=O)N([C@H](C)CO)C[C@H]1C | - | - | - | 0 | - | - | -
N#CCc1ccc(Oc2ncc(C(F)(F)F)cc2Cl)cc1 | 0 | 43.7 | 0 | 0 | 0 | 122.6 | 101.7
O=C(C[C@@H]1C[C@H]2c3cc(NC(=O)c4cccnc4)ccc3O[C@H]2[C@H](CO)O1)NCc1ccccc1F | - | - | - | 0 | - | - | -
CCOc1ccccc1Oc1c(C)oc2c(CN3CCN(CCO)CC3)c(O)ccc2c1=O | 0 | 80 | 0 | - | 0 | 0 | 0
COc1ccccc1Cn1c(/C=C/c2ccccc2)nc2ccccc21 | 0 | 65 | 0 | - | 0 | 98 | 77
CCCCN(CCCC)Cc1cc(=O)oc2cc(OC)ccc12 | - | 44.8 | - | 0 | 0 | + | +
Cc1ccc(S(=O)(=O)N(C)C[C@H]2Oc3c(NC(=O)NC(C)C)cccc3C(=O)N([C@@H](C)CO)C[C@@H]2C)cc1 | - | - | - | 0 | - | - | -
COc1ccc2[nH]c3c(Cl)ncnc3c2c1 | 0 | 0 | 0 | - | 0 | - | -
CCOC(=O)CNC(=O)c1ccc2[nH]c3ccccc3c2c1 | 0 | 60.5 | 0 | - | 0 | 0 | 0
O=C(NCCc1ccc(F)cc1)c1coc(=O)c(Br)c1 | 0 | 0 | 0 | 0 | 0 | - | -
COc1ccccc1CN1CC[C@@H]2[C@H]1c1cc(-c3cccc(C(=O)N(C)C)c3)ccc1N[C@@H]2CO | - | - | - | 0 | - | - | -
COc1ccc(CC(=O)NCC2CCCCC2)cc1OC | 0 | 28 | 0 | 0 | 0 | 0 | 0
Cc1noc(C)c1NC(=O)Nc1ccc2c(c1)CC(=O)N([C@H](C)CO)C[C@H](C)[C@@H](CN(C)S(=O)(=O)c1ccccc1)O2 | - | - | - | 0 | - | - | -
COc1ccc(C=NNC(=O)c2cccc(NC(=O)c3ccccc3Cl)c2)c(OC)c1 | - | - | 0 | - | - | - | -
Cc1cccc(-c2cc3nc(C)cc(N4CC(C)CC(C)C4)n3n2)c1 (stereo not drawn) | 0 | 67 | - | 0 | 0 | 56 | 30
Cc1ccccc1NCC(=O)NN=Cc1ccc([N+](=O)[O-])cc1 | - | - | 0 | - | - | - | -
C[C@H]1CN([C@@H](C)CO)C(=O)c2cc(-c3cncnc3)cnc2O[C@@H]1CN(C)Cc1ccccc1 | - | - | - | 0 | - | - | -
CCOCCCNC(=O)c1cc2cc3cc(OC)ccc3nc2o1 | 0 | 110 | 0 | 0 | 0 | 91 | 66
COC(=O)C[C@H]1CC[C@@H]2[C@@H](COc3ccc(NC(=O)c4cscn4)cc3C(=O)N2C)O1 | - | - | - | 0 | - | - | -
SMILES | GDH-TPI counter-1 | FBA Mtb inh | Mtb hypoxia inh | BioA inh | FadD28 binding | Mtb FBA inh conf | GDH-TPI counter-2
Cc1cc2c(c(=O)n1Cc1cccnc1)C(Cc1ccccc1)C(C#N)=C(N)O2 (stereo not drawn) | 0 | 0 | 0 | - | 0 | - | -
CC(C)=CCOc1ccc2ccc(=O)oc2c1 | 0 | 65 | - | 0 | 0 | 60 | 50
COc1ccc2ccc(=O)oc2c1CC(=O)C(C)C | 0 | 39.0 | - | 0 | 0 | 0 | 17.6
Cn1c(/C=C/c2ccccc2)nc2ccccc21 | 0 | 48 | 0 | - | 0 | 199 | 168
O=C(O)C(Oc1ccc2cc(-c3ccc(Cl)cc3)c(=O)oc2c1)c1ccccc1 (stereo not drawn) | 0 | 103.7 | 0 | 0 | 0 | + | +
CNc1cc(-c2cc(OC)ccc2OC)ncn1 | 0 | 84 | - | 0 | 0 | 0 | 0
COc1ccc(NC(=O)CN(C)C(=O)c2cc(-c3ccco3)nc3ccccc23)cc1 | 0 | 45 | 0 | 0 | 0 | + | +
CCOC(=O)c1[nH]c2ccc(C(=O)OC)cc2c1C(=O)OCC | 0 | 45.9 | 0 | 0 | 0 | 113.7 | 93.2
C=CCNC(=O)C(C#N)c1nc2ccccc2nc1N1CCCCCC1 (stereo not drawn) | 0 | 41 | 0 | - | 0 | + | +
CN(C)/C=N/c1nc2nccc(-c3ccccc3)n2n1 | 0 | 51.7 | - | 0 | 0 | 132.0 | 105.6
O=C(COC(=O)c1ccc(O)cc1)Nc1ccc(Cl)cc1C(=O)c1ccccc1 | 0 | 0 | 0 | - | 0 | - | -
COC(=O)c1ccc(C23CC4(C2)C(CN(Cc2ccc(-c5ccccc5)cc2)C4c2ccccc2)C3c2ccccc2)cc1 (stereo not drawn) | - | - | 0 | - | - | - | -
C[C@@H]1CN([C@@H](C)CO)C(=O)Cc2cc(NC(=O)c3ccncc3)ccc2O[C@H]1CN(C)C | - | - | - | 0 | - | - | -
CCOCCCNC(=S)NCCCNc1nc2cc3c(cc2cc1C#N)OCO3 | 0 | 65 | 0 | - | 0 | 188 | 153
COc1ccc2nc3oc(C(=O)NCCCOC(C)C)cc3cc2c1 | 0 | 111 | 0 | 0 | 0 | 0 | 0
Cc1ccc(CNC(=O)CN(C(=O)C2(C)CC(=O)N=C3C=CC=CN32)c2ccccc2F)cc1 (stereo not drawn) | 0 | 82 | 0 | 0 | 0 | 77 | 53
CCOC(=O)C(C)Oc1cc(C)cc2oc(=O)c3c(c12)CCCC3 (stereo not drawn) | 0 | 75 | 0 | 0 | 0 | 65 | 62
CC(=O)Nc1cccc(-c2nc3ccccc3o2)c1 | 0 | 0 | 0 | 0 | 0 | - | -
C/C=C/c1ccc2c(c1)O[C@@H](CN(C)C(=O)NCCC)[C@H](C)CN([C@H](C)CO)S2(=O)=O | - | - | - | 0 | - | - | -
Cc1ccc2[nH]c3c(c2c1)CCCC3=O | 0 | 0 | - | 0 | 0 | - | -
CCOc1ccc(NC(=O)CN2CCN(CC(=O)Nc3ccc4c(c3)OCCO4)CC2)cc1 | 0 | 0 | - | 0 | 0 | - | -
CCOc1cc(S(=O)(=O)NCc2ccccc2)c(OCC)cc1-n1cnnn1 | 0 | 49.0 | 0 | 0 | 0 | 131.7 | 110.8
Cc1ccccc1C(=O)N=c1c(C#N)cc2c(=O)n3cccc(C)c3nc2n1Cc1ccco1 | - | - | 0 | - | - | - | -
Cn1c(=O)c(/C=C/c2ccccc2)nc2ccccc21 | 0 | 0 | 0 | - | 0 | - | -
CC1=Nc2ccc(C)c3nc(C)cc(c23)N1c1ccc(C)cc1 | 0 | 30 | - | 0 | 0 | 60 | 38
CCN(CC)CCNC(=O)CCc1c(C)nc2c(c(C)nn2-c2ccc(C)cc2)c1C | 0 | 41.0 | 0 | 0 | 0 | 0 | 0
CCC(=O)N1[C@H](CO)[C@H](c2ccc(C3=CCCC3)cc2)[C@@H]1CN(C)C(C)=O | - | - | - | 0 | - | - | -
